According to PubChem BioAssay (NCI):
Several values for one entry are separate records, joined by “and”; a condition that tells them apart may be missing. Equal entries are not always repeated. Compounds without any hit were thinned out: in the full panel of roughly 83,000, 20% have a hit.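 Each cell line was grown in a 96-well plate and treated with one concentration of compound for 48 hours. Values below 10 were considered active.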 Activity calls are given as the source filed them.

Columns and labels:
Experiment in all cases: NCI-60 one-dose screen, 48 h (100 = growth as untreated, 0 = no growth, -100 = all killed)
Conditions in all cases: 10 µM unless noted
[1] = tested on: SK-MEL-2 melanoma
[2] = tested on: EKVX NSCLC
[3] = tested on: UO-31 renal
[4] = tested on: TK-10 renal
[5] = tested on: ACHN renal
[6] = tested on: CAKI-1 renal
[7] = tested on: A498 renal
[8] = tested on: HL-60(TB) leukemia
[9] = tested on: MOLT-4 leukemia
[10] = tested on: RPMI-8226 leukemia
[11] = tested on: OVCAR-8 ovarian
[12] = tested on: OVCAR-5 ovarian
[13] = tested on: OVCAR-4 ovarian
[14] = tested on: SK-OV-3 ovarian
[15] = tested on: IGROV1 ovarian
[16] = tested on: OVCAR-3 ovarian
[17] = tested on: HS 578T breast
[18] = tested on: SN12C renal
[19] = tested on: CCRF-CEM leukemia
[20] = tested on: SR leukemia

Measured: growth

O=c1[nH]c(=O)[nH]c(=O)[nH]1
inactive: [1] 66.7% | [2] 110% | [3] 95.3% | [4] 140% | [5] 161% | [6] 92.7% | [7] 129% | [8] 88.8% | [9] 80.8% | [10] 60.1% | [11] 106% | [12] 103% | [13] 119% | [14] 110% | [15] 68.2% | [16] 119% | [17] 95.7%

C[N+]12CCC34C5=CC(=O)C(=O)C=C5[N+]5(C)C(=O)CC6OCC=C(C1)C(CC32)C6C45 (stereo not drawn)
inactive: [1] 120% | [18] 105% | [3] 96.7% | [4] 116% | [5] 101% | [6] 116% | [7] 126% | [8] 84.2% | [19] 102% | [9] 102% | [20] 92% | [10] 102% | [11] 99.5% | [12] 106% | [13] 101% | [14] 99.9% | [15] 96.9% | [16] 103%

CC(C)COC(=O)Cc1ccccc1
inactive: [1] 113% | [18] 94.2% | [3] 102% | [4] 95.3% | [5] 108% | [6] 101% | [7] 81.1% | [8] 109% | [19] 95.3% | [9] 103% | [20] 100% | [10] 103% | [11] 110% | [12] 106% | [13] 105% | [14] 105% | [15] 109% | [16] 111% | [17] 102%

CC1(C)S[C@H]2CC[C@H]3OC(=O)[C@@H]1N23
inactive: [1] 94.4% | [2] 88.4% | [3] 53.9% | [4] 91.9% | [5] 114% | [6] 66.6% | [7] 93.1% | [8] 60.9% | [19] 82.9% | [9] 75.1% | [20] 92.6% | [10] 79.5% | [11] 102% | [12] 91.1% | [14] 111% | [15] 39.4% | [16] 132% | [17] 112%

C[C@]12CC[C@H](O)C[C@@H]1CC[C@@H]1[C@@H]2CC[C@]2(C)OC(=O)CC[C@@H]12
inactive: [1] 108% | [18] 96.8% | [3] 83.1% | [4] 97.5% | [5] 107% | [6] 92.8% | [7] 109% | [8] 94.4% | [19] 114% | [9] 113% | [20] 125% | [10] 102% | [11] 85.6% | [12] 93.7% | [13] 104% | [14] 85% | [15] 93.1% | [16] 99% | [17] 111%

COc1ccc(C(C#N)C(C)=O)cc1 (stereo not drawn)
inactive: [1] 103% | [18] 102% | [3] 90.4% | [4] 96.8% | [5] 99.8% | [6] 95.3% | [7] 96.8% | [8] 110% | [19] 98.6% | [9] 99.7% | [20] 98.8% | [10] 101% | [11] 95.5% | [12] 95.3% | [13] 131% | [14] 99% | [16] 108%

C=C1C(=O)OC2CC3(C)OC3C3OC3C3=CC(OC3=O)C12 (stereo not drawn)
-30.3% (active) and 58.3% (inactive): [9]
inactive: [1] 100% | [18] 100% and 97.4% | [3] 44.3% and 44.2% | [7] 113% and 106% | [20] 10.7% and 47.9% | [10] 97.9% and 38% | [11] 87.2% and 88.6% | [12] 106% and 104% | [13] 60% and 92.5% | [14] 103% and 106% | [15] 102% and 107% | [16] 41.8% | [17] 96.8%
active: [5] -5.94% and -29% | [6] 4.76% and 6.96% | [19] -42.4% and -54.4%
16.7% (inactive) and -22.5% (active): [4]

c1ccc2c(c1)O[As](O[As]1Oc3ccccc3O1)O2
inactive: [18] 40.2% | [3] 32.2% | [4] 61.6% | [5] 59.3% | [6] 16.5% | [7] 27.5% | [11] 23.3% | [12] 40.6% | [13] 40.3% | [14] 75.6% | [16] 14.2% | [17] 38.8%
active: [1] 5.79% | [8] -28.3% | [20] 2.68% | [10] -14.9% | [15] 6.22%
